From PubChem BioAssay
TEAD-YAP inh = TEAD-YAP interaction inhibition | AID 1259422 | hit rate 1.4% among 640,000 | HEK-TIYL cells, TEAD-Gal4/YAP UAS-luciferase luminescence | inhibition, % at 9.12 µM; in the data active = inhibition above about 32%;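 also: 0% = median of test compound wells and 100% = reference inhibitor wells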
FBW7 act = human FBW7 E3 ligase activation, primary screen; AID 1259310; AlphaScreen FBW7–phospho-cyclin E peptide binding, activator screen; hit rate 0.13% among 650,000; normalized activity (activation), % at 26.1 µM; in the data active = normalized activity above about 1.9%;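 also: purified mutant Fbw7 with reduced substrate affinity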
MITF inh = human MITF inhibition, primary screen; O75030; AlphaScreen MITF homodimerization, bead proximity signal; inhibition, % at 2.6 µM; hit rate 0.91% among 650,000; in the data active = inhibition above about 50%;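 also: 0% = vehicle wells with protein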
GPR151 ag = human GPR151 activation. Q8TDV0. PathHunter beta-arrestin GPR151 cells, luminescence. activation, % at 11.2 µM. hit rate 1% among 650,000; in the data active = activation above about 4.9%;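 also: 0% = median of compound wells and 100% = cells with positive control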
Target sequence (Q8TDV0 whole entry, looked up): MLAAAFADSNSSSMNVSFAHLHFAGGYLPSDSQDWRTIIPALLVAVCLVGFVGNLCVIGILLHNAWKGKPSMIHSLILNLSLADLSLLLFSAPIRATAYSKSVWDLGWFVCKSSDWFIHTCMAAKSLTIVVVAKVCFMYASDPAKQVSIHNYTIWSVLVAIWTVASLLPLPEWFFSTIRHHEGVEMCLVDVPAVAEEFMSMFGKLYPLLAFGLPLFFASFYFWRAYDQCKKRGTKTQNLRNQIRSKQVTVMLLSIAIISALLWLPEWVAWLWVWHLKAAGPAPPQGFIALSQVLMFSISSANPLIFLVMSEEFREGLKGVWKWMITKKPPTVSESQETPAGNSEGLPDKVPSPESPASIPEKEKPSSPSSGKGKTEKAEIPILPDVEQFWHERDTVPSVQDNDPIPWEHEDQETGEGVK
Starred values were filed as active, the others as inactive. Only some compounds are listed: those with a hit (about 3.5% of all), similar ones and a draw of the others.

How did C#CCOC(=O)CCCC(=O)Nc1ccc([N+](=O)[O-])cc1Cl do in these assays?
TEAD-YAP inh: 4; FBW7 act: 0; MITF inh: 6; GPR151 ag: 0

What do the screens show for `Cc1cccc(CSC2=NCCN2S(C)(=O)=O)c1`?
TEAD-YAP inh: 1; FBW7 act: 0; MITF inh: 5; GPR151 ag: 1

Results for CCCOC(=O)c1c(C)oc2c1cc(NS(=O)(=O)c1ccc(OCC)cc1)c1ccccc12 ?
TEAD-YAP inh: 53*; FBW7 act: 0; MITF inh: -1; GPR151 ag: -1

Results for Cc1ccc(OCc2cc(C(=O)N(C)CCC3CCOCC3)no2)cn1 ?
TEAD-YAP inh: 39*; FBW7 act: 0; MITF inh: -1; GPR151 ag: 4

Results for CC(=O)NC(C)CCc1ccc(-c2csc(N)n2)cc1 (configuration not stated) ?
TEAD-YAP inh: 36*; FBW7 act: 0; MITF inh: 5; GPR151 ag: -2

What do the screens show for `CN(C)C(=O)C(=O)Nc1ccc(Cl)c(C(=O)N2CCC(Oc3ccc(Cl)cn3)CC2)c1`?
TEAD-YAP inh: 48*; FBW7 act: 0; MITF inh: 4; GPR151 ag: 0

How did COc1ccc(Br)cc1C1CC(=O)c2c(ccc3ccccc23)N1 (configuration not stated) do in these assays?
TEAD-YAP inh: 37*; FBW7 act: 0; MITF inh: 2; GPR151 ag: 0

How did Nc1ncn([C@@H]2O[C@H](CO)[C@@H](O)[C@H]2O)c(=O)n1 do in these assays?
TEAD-YAP inh: 83*; FBW7 act: 0; MITF inh: -10; GPR151 ag: 2

Results for O=C(Nc1ccccc1)c1cccc(N2CCN(c3ccccn3)CC2)n1 ?
TEAD-YAP inh: -15; FBW7 act: 0; MITF inh: -15; GPR151 ag: 4

Results for Cc1ccccc1C(=O)N1N=C(c2c(-c3ccccc3)c3cc(Br)ccc3[nH]c2=O)CC1c1ccco1 (configuration not stated) ?
TEAD-YAP inh: 8; FBW7 act: 0; MITF inh: -15; GPR151 ag: 0

What do the screens show for `CCn1c(C(=O)N2CCC(C(=O)NCc3cccc(OC)c3)CC2)cc2occc21`?
TEAD-YAP inh: -7; FBW7 act: 1; MITF inh: 26; GPR151 ag: -3

Results for CC1(C)CC(N2CCCC2)=CC(=[N+]2CCCCCC2)C1 ?
TEAD-YAP inh: 66*; FBW7 act: 0; MITF inh: 17; GPR151 ag: -1

How did Cc1ccnc(NC(c2ccc(N(C)C)cc2)c2ccc3cccnc3c2O)c1 (configuration not stated) do in these assays?
TEAD-YAP inh: -56; FBW7 act: 0; MITF inh: 60*; GPR151 ag: 2

How did O=c1c(O)c(-c2cc(O)c(O)c(O)c2)oc2cc(O)ccc12 do in these assays?
TEAD-YAP inh: 2; FBW7 act: 0; MITF inh: 78*; GPR151 ag: 3

Results for COC(=O)CSC1=C(C#N)C(c2cccc(Cl)c2)CC(=O)N1 (configuration not stated) ?
TEAD-YAP inh: 57*; FBW7 act: 0; MITF inh: -3; GPR151 ag: 0

How did O=S(=O)(O)CCc1cc[n+](CC(O)CO)cc1 (configuration not stated) do in these assays?
TEAD-YAP inh: 6; FBW7 act: 2.8*; MITF inh: 8; GPR151 ag: -1

What do the screens show for `NC(=O)c1ccc(-c2ccc(N3CCOCC3)nc2)s1`?
TEAD-YAP inh: 50*; FBW7 act: 0; MITF inh: 18; GPR151 ag: -12

Results for O=C1CCCN1CCCNc1nc(-c2cccs2)nc2c1ncn2-c1ccsc1 ?
TEAD-YAP inh: 55*; FBW7 act: 0; MITF inh: 14; GPR151 ag: -1

How did Cc1cccc(NC(=O)CN2CCC(c3nc4ccccc4[nH]3)CC2)c1 do in these assays?
TEAD-YAP inh: 10; FBW7 act: 0; MITF inh: 5; GPR151 ag: -1

How did COc1ccc(OC)c(NC(=O)CCc2nnc3ccc(N4CCCCC4)nn23)c1 do in these assays?
TEAD-YAP inh: 2; FBW7 act: 0; MITF inh: 4; GPR151 ag: 2

What do the screens show for `CN(c1ccccc1)c1ccc(C2NN=C(c3ccccc3)S2)cc1` (configuration not stated)?
TEAD-YAP inh: -1; FBW7 act: 2.1*; MITF inh: -34; GPR151 ag: -2

Results for Cc1cccc(NC(=O)CCNS(=O)(=O)c2cc(Br)cnc2N)c1 ?
TEAD-YAP inh: 0; FBW7 act: 0; MITF inh: 11; GPR151 ag: 0

Results for CCOc1ccc2nc(N3CCCCC3)sc2c1 ?
TEAD-YAP inh: 53*; FBW7 act: 0; MITF inh: 3; GPR151 ag: -6

Results for Cc1ccc(C)c(Oc2coc3cc(OC(=O)c4ccccc4C)ccc3c2=O)c1 ?
TEAD-YAP inh: -29; FBW7 act: 1; MITF inh: 3; GPR151 ag: -1

How did CCOc1ccc(C(=O)NCC(=O)OCC(=O)c2c(C)[nH]c3ccccc23)cc1 do in these assays?
TEAD-YAP inh: 7; FBW7 act: 2.1*; MITF inh: 0; GPR151 ag: 2

How did Nc1ccc2sc3ccccc3c(=O)c2c1 do in these assays?
TEAD-YAP inh: -54; FBW7 act: 2.1*; MITF inh: -6; GPR151 ag: -2

How did COc1ccccc1CNc1nc(-c2cccs2)c(CC(=O)O)s1 do in these assays?
TEAD-YAP inh: -2; FBW7 act: 0; MITF inh: -2; GPR151 ag: 2

How did COC(=O)c1cc2sccc2n1CC(=O)c1ccccc1 do in these assays?
TEAD-YAP inh: 6; FBW7 act: 0; MITF inh: 13; GPR151 ag: 3

How did CCOc1ccc(N(C(C)=O)C2=C(N3CCN(C)CC3)C(=O)c3ccccc3C2=O)cc1 do in these assays?
TEAD-YAP inh: 90*; FBW7 act: 0; MITF inh: 9; GPR151 ag: -4

Results for C/C(CC(C)C)=N/NC(=O)c1ccc(Br)cc1 ?
TEAD-YAP inh: -16; FBW7 act: 0; MITF inh: -16; GPR151 ag: 0

Results for CN(C)S(=O)(=O)N1CCC(Oc2cccc(C(=O)NC3CCCCCC3)c2)CC1 ?
TEAD-YAP inh: 44*; FBW7 act: 0; MITF inh: 17; GPR151 ag: 0

Results for Cc1cc(Cl)c(S(N)(=O)=O)cc1OCC(=O)NC1CCCCC1 ?
TEAD-YAP inh: -3; FBW7 act: 0; MITF inh: 1; GPR151 ag: 1

Results for CC1=CC(C)(C)N2C(=O)C(=O)c3cc(OC(=O)c4ccccc4F)cc1c32 ?
TEAD-YAP inh: 45*; FBW7 act: 0; MITF inh: 5; GPR151 ag: 0

Results for CN1CCCN(C(=O)NC(C)(C)C)c2nc3ccccc3nc21 ?
TEAD-YAP inh: -17; FBW7 act: 0; MITF inh: -12; GPR151 ag: -2

How did Cc1ccc(Nc2nc(-c3c(C)nc4sccn34)cs2)c(C)c1 do in these assays?
TEAD-YAP inh: 50*; FBW7 act: 0; MITF inh: -3; GPR151 ag: 1

How did O=C1CCCN1CCCNc1nc(Nc2ccncc2)nc2c1ncn2-c1ccsc1 do in these assays?
TEAD-YAP inh: 60*; FBW7 act: 0; MITF inh: -2; GPR151 ag: -2
